Pf growth 96h: Primary qHTS for delayed death inhibitors of the malarial parasite plastid, 96 hour incubation; P. falciparum luciferase reporter growth, 96 h; Potency, µM (series often up to 28.7 µM), for inactives: top-dose activity change, negative = inhibition, usual class: inhibitors; actives 6.9% (n = 320,000); AID 504834, 2011; note: potency is the fitted concentration of half-maximal effect
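P. falciparum expressing integrated firefly luciferase, in erythrocytes at 2% hematocrit, 0.05% parasitemia, incubated with compounds 96 h at 37 C, 5% CO2. Growth inhibition read as loss of luminescence; two-generation exposure targets delayed-death apicoplast inhibitors.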
HCV inh: qHTS Assay for Inhibitors of Hepatitis C Virus (HCV); Huh7.5.1 HCVcc-Cre infection, luciferase reporter, 44 h; Potency, µM (series often up to 41.8 µM), for inactives: at the highest dose activity change, negative = inhibition, actives largely listed as inhibitors; actives 3.4% (n = 340,000); AID 651820, 2012; note: potency is the fitted concentration of half-maximal effect
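Infectious HCV cell culture screen: compound-treated cells (1,000/well, pre-plated 4 h) are infected with HCVcc-Cre at roughly 0.5 moi and grown 44 h. Infection is quantified by luciferase signal after 15 min substrate incubation at room temperature.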
HCMV inh: qHTS Assay for inhibitors of the human cytomegalovirus (HCMV); HFF cells, HCMV-luciferase reporter, 72 h; stronger effect = lower value; activity change, negative = inhibition, % at 57.5 µM; actives 4.5% (n = 410,000); in the data active = activity change below about -60%; inconclusive = no clear call, values can overlap the other calls; inactive = above about -39%
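Compounds were evaluated in HFFs infected with an HCMV luciferase reporter virus (MOI 1 PFU/cell). Luciferase in lysates collected 72 h post infection served as the replication measure.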
Pf growth 48h: Primary qHTS for delayed death inhibitors of the malarial parasite plastid, 48 hour incubation. P. falciparum luciferase growth in erythrocytes, 48 h. Potency, µM (series often up to 28.7 µM), inactives show at the highest dose activity change, negative = inhibition, actives largely listed as inhibitors. actives 5.9% (n = 310,000). AID 504832, 2011; note: potency is the fitted concentration of half-maximal effect
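In quantitative HTS format, infected erythrocytes bearing luciferase-reporter parasites were treated for a single generation at 37 C. Luminescence after adding detection reagent served as the growth measure.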
Numbers without * were called inactive; ? = inconclusive; . = no result given. The list is not random: actives were taken first. Their share in the collection is about 13%. Unless noted, calls come from the whole dose curve; as a rule, active = well fitted inhibition curve with a large enough effect; inconclusive = small, poorly fitted or top-dose-only effect, or another doubt; inactive = no such curve, though single readings can be large or run the other way. % is set by controls: 0 for no effect and ±100 for the full control effect.

SMILES	Pf growth 96h	HCV inh	HCMV inh	Pf growth 48h
CCOCN(C(=O)Cn1c(CC(C)C)nc2ccccc21)c1c(C)cccc1CC	.	.	-62*	.
Cc1cccc(N2CCN(CCCNC(=O)c3nnc(Cc4c(F)cccc4Cl)o3)CC2C)c1 (stereo not drawn)	.	.	-26	.
Cc1cnc(CN2CCCC(C(=O)c3ccc4c5c(cccc35)CC4)C2)[nH]1 (stereo not drawn)	?	?	-34	?
Cc1ccccc1/C=C/c1nc2ccccc2c(=O)n1CCc1ccccc1	-5%	?	-27	13µM*
CCOC(=O)N1CCN(C(=O)c2oc3ccc(S(=O)(=O)N4CCCCC4)cc3c2C)CC1	.	-21%	?	?
COc1cc(CNCCc2ccc(S(N)(=O)=O)cc2)ccc1OCC(=O)NC(C)(C)C	13µM*	17%	-14	-17%
CCCS(=O)(=O)N1CCCC(C(=O)NCCN(Cc2ccccc2)C(C)C)C1 (stereo not drawn)	31%	4%	-3	7%
Oc1ccc(CN2CCN(Cc3ccccc3)CC2)c2cccnc12	.	10µM*	52	7%
CC(=O)c1c(C(C)=O)c(C)n(-c2nc(-c3ccc(C)c(C)c3)c(C)s2)c1C	-18%	?	?	12µM*
COc1ccc(/C=C2\SC(=S)N(CCC(=O)NCCCn3ccnc3)C2=O)cc1	?	13%	-32	?
COc1cc(C=NCC2OCCc3ccccc32)cc(OC)c1 (stereo not drawn)	9.3µM*	23%	24	8%
C=CCN(CC=C)S(=O)(=O)c1ccc(NC(=S)NC(=O)/C=C/c2ccc(C)cc2)cc1	?	?	7	?
Brc1ccc(C=Nc2ccc(Nc3ccccc3)cc2)s1	13µM*	-6%	.	?
Cc1ccc(S(=O)(=O)c2nnn3c2nc(NCCc2ccccc2)c2sccc23)cc1	.	.	-65*	.
CCn1cc(C(=O)NCCCOC)c(=O)c2cc(S(=O)(=O)N3CCC(C)CC3)ccc21	-28%	-7%	-39	-12%
COc1ccc(Cn2c(-c3ccc(C)cc3)c[n+]3ccccc23)cc1	0.1µM*	?	-97*	0.37µM*
CCC(NC(=O)c1ccccc1NC(=O)c1ccccc1)C(=O)OC (stereo not drawn)	29%	-6%	-27	2.1µM*
Cn1cccc1Cc1nnc(SCC(=O)Nc2ccccc2F)n1CCc1ccccc1	-2%	0%	-10	13µM*
O=C(OCC(=O)N1CCN(c2ccccc2)CC1)c1ccc(Cl)cc1[N+](=O)[O-]	10%	-10%	-15	5%
COc1cc(OC)c(Nc2nc3ccc(C(=O)c4ccccc4)cc3n3c(C)nnc23)cc1Cl	.	.	5	.
O=C(c1cccc(N2C(=O)C3CC=CCC3C2=O)c1)N1CCN(c2ccccc2)CC1 (stereo not drawn)	?	.	14	12µM*
COc1ccc(CNc2cc(C)nc3ncnn23)c(OC)c1	?	?	-81*	.
CC1(C)N=C(SCC(=O)Nc2ccc(Cl)cc2)C(c2ccc(Cl)cc2)=N1	.	13µM*	-13	.
CCOC(=O)c1c(NC(=O)COC(=O)CC(NC(C)=O)c2ccccc2)sc(C(=O)NC)c1C (stereo not drawn)	?	10µM*	29	?
Cc1ccc(NC(=O)N2CCC(CN3CCCCC3)CC2)c(Cl)c1	.	.	1	.
SMILES	Pf growth 96h	HCV inh	HCMV inh	Pf growth 48h
CCOc1c(Cl)cc(Cl)cc1CNCCSc1nnnn1C	.	.	-2	.
O=C1N=C2SCCN2C(=O)C1Cc1ccc(Cl)cc1 (stereo not drawn)	-9%	.	.	-7%
O=S(=O)(Nc1ccc2c3c(cccc13)CC2)c1ccc(F)cc1	98%	-7%	-61*	36%
O=S(=O)(NCCCc1ccccc1)c1ccc(F)c(F)c1	48%	-2%	-2	54%
Cc1nn(-c2ccc(Cl)cc2)c2sc(C(=O)N3CCN(C(=O)c4ccco4)CC3)cc12	10µM*	.	.	7%
O=[N+]([O-])c1ccc(C[n+]2cc(-c3ccc(Cl)c(Cl)c3)n3c2CCCCC3)cc1	?	4%	-16	?
CCc1c(C)nc2ncnn2c1N1CCN(S(=O)(=O)c2ccc(OC)cc2)CC1	?	1.8µM*	-72*	3%

Bioassay records (PubChem BioAssay)
